Experimental data published in PubChem BioAssay (Tox21).
Values joined by “and” are separate entries in the source; they are usually repeats but may differ in a detail not shown here. Equal entries are not always repeated. Records with an inconclusive call do not appear. Active and inactive are the calls of the source. Unless noted, calls follow the shape of the dose curve; as a rule, active = well fitted curve in the direction sought with a large enough effect in the repeat runs; inconclusive = weak or mixed curves; inactive = no such curve, though single readings can be large; an effect the other way counts as inactive or inconclusive.

How the values were obtained:
[1] = qHTS assay to identify small molecule antagonists of the retinoid acid receptor (RAR) signaling pathway - cell viability counter screen (AID 1159551); also: nearly all actives have a fitted effect of over 35% in size; also: potency is read from the fitted curve at half-maximal effect
How it was run: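 Seed C3RL4 cells; next day add compound, then retinol to 1 uM final; incubate 6 h at 37 C; add CellTiter-Glo; read luminescence after 30 min at RT.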

[2] = molecular target: Nuclear receptor subfamily 1 group I member 3 (Homo sapiens) (UniProt Q14994); assay: qHTS assay to identify small molecule agonists of the constitutive androstane receptor (CAR) signaling pathway (AID 1224839); also: nearly all actives have a fitted effect of over 15% in size; also: potency is read from the fitted curve at half-maximal effect
How it was run: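 HepG2 cells stably co-transfected with hCAR and a CYP2B6-2.2kb luciferase reporter; compounds at 15 concentrations with 0.75 uM PK11195 present. After 24 hr at 37 C, luciferase read by ONE-Glo luminescence.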

[3] = qHTS assay to identify small molecule agonists of the hypoxia (HIF-1) signaling pathway - cell viability counter screen (AID 1224844; calls by dose curve; also: nearly all actives have a fitted effect of over 50% in size; also: potency is read from the fitted curve at half-maximal effect)
How it was run: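 Multiplexed with the HRE beta-lactamase assay, this viability read used CellTiter-Glo luminescence (30 min, RT) on HRE-bla ME-180 cells treated 17 hrs with compounds in 0.5% dialyzed FBS medium.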

[4] = qHTS RealTime-Glo MT Cell Viability Assay in HEK293 cells - 16 hour (AID 1224872); also: potency is read from the fitted curve at half-maximal effect; nearly all actives have a fitted effect of over 50% in size
How it was run: (§1)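 Tox21 10K qHTS, HEK293, 600 cells/well, RealTime-Glo reagent co-dispensed with cells; 5 h preincubation, compound by pintool, 37 C, luminescence at 0–40 h.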

[5] = qHTS RealTime-Glo MT Cell Viability Assay in HepG2 cells - 8 hour (AID 1224873); also: nearly all actives have a fitted effect of over 55% in size; also: potency is read from the fitted curve at half-maximal effect
How it was run: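 Real-time viability: cells seeded at 600 per well together with NanoLuc and cell-permeant prosubstrate, compounds added after 5 h incubation. Luminescence tracked at 0, 8, 16, 24, 32 and 40 h of exposure.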

[6] = qHTS RealTime-Glo MT Cell Viability Assay in HEK293 cells - 24 hour (AID 1224886); also: nearly all actives have a fitted effect of over 50% in size; also: potency is read from the fitted curve at half-maximal effect
How it was run: as §1

[7] = qHTS assay to identify small molecule agonists of the estrogen receptor beta (ER-beta) signaling pathway - cell viability counter screen (AID 1259380); also: potency is read from the fitted curve at half-maximal effect; nearly all actives have a fitted effect of over 30% in size
How it was run: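 Cells used were ER-beta-UAS-bla HEK293T in medium with 2% charcoal-stripped FBS. They were treated for 16 hr at 37C. Viability came from CellTiter-Glo luminescence.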

[8] = qHTS assay to identify small molecule antagonists of the estrogen receptor beta (ER-beta) signaling pathway - cell viability counter screen (AID 1259382); also: nearly all actives have a fitted effect of over 55% in size; also: potency is read from the fitted curve at half-maximal effect
How it was run: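 Agonist-stimulated (1nM E2) ER-beta-UAS-bla HEK293T cells are incubated with library compounds for 16 hr at 37C. Cell viability is then assessed in the reporter-assay wells by adding CellTiter-Glo and reading luminescence after 30 min.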

[9] = molecular target: Thyrotropin receptor (Homo sapiens) (UniProt P16473); assay: qHTS assay to identify small molecule antagonists of the thyroid stimulating hormone receptor (TSHR) signaling pathway (AID 1259385; calls by dose curve; also: nearly all actives have a fitted effect of over 20% in size; also: potency is read from the fitted curve at half-maximal effect)
How it was run: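 Antagonist mode: compound-treated TSHR-expressing HEK293 cells were stimulated with 1.5 ng/mL TSH (final) in presence of Ro20-1724 for 30 min at RT. HTRF cAMP detection after 1 h; each compound tested at 15 concentrations, triplicate.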

[10] = molecular target: Progesterone receptor (Homo sapiens) (UniProt P06401); assay: qHTS assay to identify small molecule agonists of the progesterone receptor (PR) signaling pathway (AID 1346784; calls by dose curve; also: nearly all actives have a fitted effect of over 30% in size)
How it was run: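 PR-UAS-bla HEK 293T cells (beta-lactamase reporter under UAS) in 2% charcoal-stripped FBS, dosed with 23 nL compound after 6 hr, incubated 16hr at 37C. LiveBLAzer B/G FRET substrate added, fluorescence read after 2 hours.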

[11] = molecular target: Thyrotropin-releasing hormone receptor (Homo sapiens) (UniProt P34981); assay: qHTS assay to identify small molecule agonists of the thyrotropin-releasing hormone receptor (TRHR) signaling pathway (AID 1346891; calls by dose curve; also: series mostly up to about 58 µM)
How it was run: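 HEK293 cells expressing TRHR plated 18 h at 37 C/5% CO2, calcium dye-loaded 2 h at 37 C, then compound added (agonist mode); kinetic calcium fluorescence read 3 min at 1 s intervals; 15 concentrations in triplicate.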

[12] = Human pregnane X receptor (PXR) small molecule agonists, qHTS cell viability counter screen (AID 1346977); also: nearly all actives have a fitted effect of over 50% in size; also: potency is read from the fitted curve at half-maximal effect
How it was run: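 PXR-Luc HepG2 cells (2,000/well, 5% charcoal-stripped FBS) preincubated 5 hr, then exposed to compounds 24 hr at 37 C. Viability read in the same wells by CellTiter-Fluor fluorescence, reagent added at 23 hr, 1 hr incubation.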

[13] = Caspase-3/7 induction in CHO-K1 cells by small molecules, qHTS cell viability counter screen (AID 1346979); also: potency is read from the fitted curve at half-maximal effect; nearly all actives have a fitted effect of over 35% in size
How it was run: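 Wild-type CHO-K1 cells (1,500/well) treated with compound after 5 h plating; after 16 h at 37C, viability read as CellTiter-Fluor fluorescence following 1 h reagent incubation, in the same wells as the caspase read.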

[14] = Caspase-3/7 induction in HepG2 cells by small molecules, qHTS cell viability counter screen (AID 1346981); also: nearly all actives have a fitted effect of over 30% in size; also: potency is read from the fitted curve at half-maximal effect
How it was run: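 Multiplexed with the caspase-3/7 assay: HepG2 cells, 16 hr compound treatment, CellTiter-Fluor viability detection by fluorescence.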

[15] = molecular target: Cytochrome P450 2D6 (Homo sapiens) (UniProt P10635); assay: Cytochrome P450 Family 2 Subfamily D Member 6 (CYP2D6) small molecule antagonists: luciferase reporter qHTS assay (AID 1671196)
How it was run: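 Luminescence (RLU), read 20 min after detection reagent, indicated CYP2D6 conversion of proluciferin to luciferin during a 1 h NADPH-dependent reaction at room temperature.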

[16] = molecular target: Cytochrome P450 3A4 (Homo sapiens) (UniProt P08684); assay: Cytochrome P450 Family 3 Subfamily A Member 4 (CYP3A4) small molecule antagonists: luciferase reporter qHTS assay (AID 1671201); also: nearly all actives have a fitted effect of over 50% in size; also: potency is read from the fitted curve at half-maximal effect
How it was run: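 P450-Glo CYP3A4 luminescent assay: compounds preincubated 10 min at room temperature with enzyme and proluciferin substrate, NADPH regeneration added, 1 h room-temperature reaction, stopped with luciferin detection reagent; luminescence read after 20 min. Ketoconazole positive control.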

[17] = qHTS assay to identify small molecule agonists of the RXR signaling pathway - cell viability counter screen (AID 1159529); also: nearly all actives have a fitted effect of over 50% in size; also: potency is read from the fitted curve at half-maximal effect
How it was run: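 RXR-alpha-UAS-bla HEK 293T cells in medium with 2% charcoal-stripped FBS were pre-incubated 5 hr, then compound-treated 16 hr at 37 C. Viability was read by CellTiter-Glo luminescence in the same wells as the beta-lactamase assay, with tetraoctyl ammonium bromide as positive control.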

[18] = qHTS assay to identify small molecule antagonists of the estrogen related receptor signaling pathway with the pleiotropic PPARgamma coactivator (PGC) from Tox21 10K library - cell viability counter screen (AID 1224840; active = well fitted cell-killing curve with a large enough effect in the repeat runs, not every such curve was filed as active; also: nearly all actives have a fitted effect of over 40% in size; also: potency is read from the fitted curve at half-maximal effect)
How it was run: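 Here the PGC/ERR cells serve as a cytotoxicity control: they are exposed to compounds for 17.5 hours at 37 C, and live-cell signal is quantified using CellTiter-Fluor fluorescence.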

[19] = A CellTox Green Cytotoxicity Assay to monitor cytotoxicity in HEK293 cells - 32 hour (AID 1224881); also: nearly all actives have a fitted effect of over 40% in size; also: potency is read from the fitted curve at half-maximal effect
How it was run: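 Seeding of HEK293 cells together with cytotoxicity dye preceded a 5 h incubation at 37 C/5% CO2. Test compounds in DMSO were then added and fluorescence monitored across 40 h.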

[20] = qHTS assay to identify small molecule agonists of the androgen receptor (AR) signaling pathway in the presence of an antagonist - cell viability counter screen (AID 1259379); also: nearly all actives have a fitted effect of over 25% in size; also: potency is read from the fitted curve at half-maximal effect
How it was run: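 A CellTiter-Fluor read-out measured viability of MDA-kb2 reporter cells (MMTV promoter with AR and GR response elements). Treatment: nilutamide 3.0uM final with compounds at 15 concentrations, 16 hr, 37C, 0% CO2.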

Measured: Potency

Chain of Thyrotropin receptor (Homo sapiens) (P16473 whole entry, looked up): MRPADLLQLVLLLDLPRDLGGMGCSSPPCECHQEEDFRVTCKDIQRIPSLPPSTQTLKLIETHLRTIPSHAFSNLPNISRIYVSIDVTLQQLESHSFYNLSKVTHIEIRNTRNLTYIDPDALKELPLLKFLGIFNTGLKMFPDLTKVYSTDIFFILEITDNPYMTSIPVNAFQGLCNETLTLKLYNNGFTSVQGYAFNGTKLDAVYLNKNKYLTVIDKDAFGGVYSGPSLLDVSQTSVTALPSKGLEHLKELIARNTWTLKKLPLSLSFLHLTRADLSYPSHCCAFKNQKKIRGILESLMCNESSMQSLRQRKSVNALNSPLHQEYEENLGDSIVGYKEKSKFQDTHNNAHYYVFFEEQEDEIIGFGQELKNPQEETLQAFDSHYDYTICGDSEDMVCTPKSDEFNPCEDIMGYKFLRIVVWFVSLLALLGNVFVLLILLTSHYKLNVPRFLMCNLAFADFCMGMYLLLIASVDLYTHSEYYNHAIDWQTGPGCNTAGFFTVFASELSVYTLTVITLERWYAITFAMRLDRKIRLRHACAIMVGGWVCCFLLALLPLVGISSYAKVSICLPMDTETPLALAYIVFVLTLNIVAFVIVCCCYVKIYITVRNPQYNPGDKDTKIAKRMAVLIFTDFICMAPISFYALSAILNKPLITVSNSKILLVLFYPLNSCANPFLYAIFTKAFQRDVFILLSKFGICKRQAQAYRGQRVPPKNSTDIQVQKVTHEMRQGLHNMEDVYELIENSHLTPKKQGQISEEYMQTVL
Chain of Cytochrome P450 3A4 (Homo sapiens) (P08684 whole entry, looked up): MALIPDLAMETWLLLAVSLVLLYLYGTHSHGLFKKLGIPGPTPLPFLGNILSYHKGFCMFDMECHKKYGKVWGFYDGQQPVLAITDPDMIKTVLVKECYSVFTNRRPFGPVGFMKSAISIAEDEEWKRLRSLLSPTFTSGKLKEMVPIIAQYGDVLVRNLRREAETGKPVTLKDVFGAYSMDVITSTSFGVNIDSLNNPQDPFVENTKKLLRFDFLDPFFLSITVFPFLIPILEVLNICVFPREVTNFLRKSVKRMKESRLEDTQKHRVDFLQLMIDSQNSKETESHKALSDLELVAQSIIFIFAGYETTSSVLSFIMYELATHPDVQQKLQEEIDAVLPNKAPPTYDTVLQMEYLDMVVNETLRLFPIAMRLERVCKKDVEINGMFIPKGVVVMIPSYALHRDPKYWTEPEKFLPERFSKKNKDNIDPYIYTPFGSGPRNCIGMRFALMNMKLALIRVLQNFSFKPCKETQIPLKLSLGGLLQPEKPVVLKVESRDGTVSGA
Chain of Thyrotropin-releasing hormone receptor (Homo sapiens) (P34981 whole entry, looked up): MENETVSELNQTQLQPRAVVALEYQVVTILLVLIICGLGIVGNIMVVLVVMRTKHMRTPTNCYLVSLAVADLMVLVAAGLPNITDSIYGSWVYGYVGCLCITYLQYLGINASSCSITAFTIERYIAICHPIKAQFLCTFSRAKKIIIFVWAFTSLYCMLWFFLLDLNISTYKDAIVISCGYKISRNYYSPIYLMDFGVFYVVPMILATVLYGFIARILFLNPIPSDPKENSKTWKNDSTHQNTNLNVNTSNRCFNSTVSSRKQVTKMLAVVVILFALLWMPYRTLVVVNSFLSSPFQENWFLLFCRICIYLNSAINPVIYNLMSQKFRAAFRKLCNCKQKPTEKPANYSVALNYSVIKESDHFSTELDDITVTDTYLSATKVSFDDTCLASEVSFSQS
Chain of Cytochrome P450 2D6 (Homo sapiens) (P10635 whole entry, looked up): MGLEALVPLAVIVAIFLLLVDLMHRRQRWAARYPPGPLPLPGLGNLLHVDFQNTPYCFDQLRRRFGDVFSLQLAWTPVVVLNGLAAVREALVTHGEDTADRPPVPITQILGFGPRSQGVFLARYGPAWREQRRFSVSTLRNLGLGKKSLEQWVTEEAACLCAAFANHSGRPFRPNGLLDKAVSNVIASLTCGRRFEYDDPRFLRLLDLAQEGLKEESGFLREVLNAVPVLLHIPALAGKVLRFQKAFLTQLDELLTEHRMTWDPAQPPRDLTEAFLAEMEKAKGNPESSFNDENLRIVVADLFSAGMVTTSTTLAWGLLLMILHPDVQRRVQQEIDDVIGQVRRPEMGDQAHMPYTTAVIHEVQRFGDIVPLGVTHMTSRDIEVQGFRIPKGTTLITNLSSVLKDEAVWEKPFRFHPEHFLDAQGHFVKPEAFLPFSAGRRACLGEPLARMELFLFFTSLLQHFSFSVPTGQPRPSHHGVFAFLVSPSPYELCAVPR
Chain of Nuclear receptor subfamily 1 group I member 3 (Homo sapiens) (Q14994 whole entry, looked up): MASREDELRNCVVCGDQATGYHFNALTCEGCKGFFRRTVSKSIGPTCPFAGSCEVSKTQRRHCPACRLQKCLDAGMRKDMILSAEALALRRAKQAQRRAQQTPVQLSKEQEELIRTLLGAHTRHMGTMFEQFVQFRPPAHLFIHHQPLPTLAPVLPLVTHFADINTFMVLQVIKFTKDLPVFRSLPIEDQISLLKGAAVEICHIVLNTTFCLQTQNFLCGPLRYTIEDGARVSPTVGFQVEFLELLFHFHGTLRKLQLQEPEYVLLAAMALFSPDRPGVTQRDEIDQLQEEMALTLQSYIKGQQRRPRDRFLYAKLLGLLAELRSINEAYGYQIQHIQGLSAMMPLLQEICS
Chain of Progesterone receptor (Homo sapiens) (P06401 whole entry, looked up): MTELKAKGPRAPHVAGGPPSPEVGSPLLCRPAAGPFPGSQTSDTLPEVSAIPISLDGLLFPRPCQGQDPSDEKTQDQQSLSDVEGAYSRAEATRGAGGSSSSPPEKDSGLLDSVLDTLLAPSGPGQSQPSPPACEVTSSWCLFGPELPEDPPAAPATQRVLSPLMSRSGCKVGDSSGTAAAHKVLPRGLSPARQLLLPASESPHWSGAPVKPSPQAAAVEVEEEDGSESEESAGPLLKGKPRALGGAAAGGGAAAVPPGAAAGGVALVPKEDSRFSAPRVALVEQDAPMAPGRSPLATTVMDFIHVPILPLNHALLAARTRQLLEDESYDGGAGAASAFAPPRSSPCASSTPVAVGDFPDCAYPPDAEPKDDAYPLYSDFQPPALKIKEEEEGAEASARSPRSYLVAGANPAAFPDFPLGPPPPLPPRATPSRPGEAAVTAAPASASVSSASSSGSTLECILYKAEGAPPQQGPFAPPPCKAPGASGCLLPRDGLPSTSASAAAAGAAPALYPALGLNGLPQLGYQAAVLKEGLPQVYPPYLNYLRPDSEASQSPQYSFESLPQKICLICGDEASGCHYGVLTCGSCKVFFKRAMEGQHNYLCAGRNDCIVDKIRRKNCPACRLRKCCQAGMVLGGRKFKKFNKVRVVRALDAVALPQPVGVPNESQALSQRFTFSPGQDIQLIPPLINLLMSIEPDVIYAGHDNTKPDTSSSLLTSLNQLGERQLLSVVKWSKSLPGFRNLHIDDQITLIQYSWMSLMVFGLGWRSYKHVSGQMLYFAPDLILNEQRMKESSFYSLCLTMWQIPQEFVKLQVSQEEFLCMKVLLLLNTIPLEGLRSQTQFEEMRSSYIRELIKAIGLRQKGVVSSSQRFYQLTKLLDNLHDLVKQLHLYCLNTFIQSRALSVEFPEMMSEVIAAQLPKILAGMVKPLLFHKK

Cc1cc(C(C)(C)c2ccc(O)c(C)c2)ccc1O
inactive: [1] | [3] | [5] | [8] | [9] | [10] | [11]
active: [2] 29.2 µM | [4] 20.8 µM | [6] 20.8 µM | [7] 29.2 µM | [12] 20.7 µM | [13] 41.2 µM | [14] 46.2 µM | [15] 30.2 µM | [16] 1.91 µM

Cc1ccc(N(SC(F)(Cl)Cl)S(=O)(=O)N(C)C)cc1
inactive: [2] | [11]
active: [17] 38.9 µM | [1] 48.6 µM | [18] 24.3 µM | [3] 17.4 µM | [4] 5.49 µM | [5] 21.9 µM | [19] 5.49 µM | [6] 5.49 µM | [20] 27.3 µM | [7] 54.5 µM | [9] 61.1 µM | [12] 43.3 µM | [13] 4.33 µM | [14] 61.1 µM

CC1COC(Cn2cncn2)(c2ccc(Oc3ccc(Cl)cc3)cc2Cl)O1 (stereo unspecified)
active: [4] 21.9 µM | [6] 19.5 µM | [20] 48.6 µM | [12] 21.7 µM | [13] 24.3 µM | [14] 43.3 µM | [15] 39.9 µM | [16] 0.0796 µM
inactive: [1] | [3] | [19]

COc1cc(OC)c(OC)cc1C=O
active: [15] 19.4 µM
inactive: [17] | [1] | [2] | [18] | [5] | [19] | [6] | [20] | [11]

Cc1nnc2n1-c1sc(CCc3ccc(CC(C)C)cc3)cc1C(c1ccccc1Cl)=NC2C (stereo unspecified)
active: [17] 23.9 µM | [3] 19 µM | [4] 19 µM | [6] 10.7 µM | [7] 29.8 µM | [8] 33.5 µM | [13] 29.8 µM
inactive: [9] | [11]

OC(Cc1ccccc1Cl)(Cn1[nH]cnc1=S)C1(Cl)CC1 (stereo unspecified)
active: [16] 5.64 µM
inactive: [1] | [2] | [3] | [5] | [19] | [8] | [9] | [11] | [12] | [14]

CCOC(=O)C(O)(c1ccc(Cl)cc1)c1ccc(Cl)cc1
inactive: [3] | [5] | [20] | [8] | [10] | [11] | [16]
active: [17] 31.2 µM and 43.6 µM | [2] 55 µM and 54.5 µM | [4] 19.7 µM and 34.7 µM | [19] 44.1 µM | [6] 22.1 µM and 34.7 µM | [13] 61.8 µM
